According to PubChem BioAssay AID720648 (The Scripps Research Institute Molecular Screening Center, 2013):
About 3,100 (0.84%) of roughly 370,000 compounds were called active. The entries come from a sample that favours actives as a whole. Unmarked numbers belong to inactive results.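 Rule for the calls: active = inhibition above the mean of compounds lying between control limits plus 3 SD, set per campaign (cut at about 8.5% in these data); inactive = the rest.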

target: Disintegrin and metalloproteinase domain-containing protein 17 (Homo sapiens) (UniProt P78536); test: inhibition of ADAM17 peptide cleavage – biochemical, QFRET, primary screen (AID 720648); details: recombinant ADAM17, EDANS/DABCYL FRET peptide cleavage; at 6.95 µM; stronger effect = higher value;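 note: 0% = DMSO-only wells as the low control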
Sequence (P78536 215-824 limits assumed): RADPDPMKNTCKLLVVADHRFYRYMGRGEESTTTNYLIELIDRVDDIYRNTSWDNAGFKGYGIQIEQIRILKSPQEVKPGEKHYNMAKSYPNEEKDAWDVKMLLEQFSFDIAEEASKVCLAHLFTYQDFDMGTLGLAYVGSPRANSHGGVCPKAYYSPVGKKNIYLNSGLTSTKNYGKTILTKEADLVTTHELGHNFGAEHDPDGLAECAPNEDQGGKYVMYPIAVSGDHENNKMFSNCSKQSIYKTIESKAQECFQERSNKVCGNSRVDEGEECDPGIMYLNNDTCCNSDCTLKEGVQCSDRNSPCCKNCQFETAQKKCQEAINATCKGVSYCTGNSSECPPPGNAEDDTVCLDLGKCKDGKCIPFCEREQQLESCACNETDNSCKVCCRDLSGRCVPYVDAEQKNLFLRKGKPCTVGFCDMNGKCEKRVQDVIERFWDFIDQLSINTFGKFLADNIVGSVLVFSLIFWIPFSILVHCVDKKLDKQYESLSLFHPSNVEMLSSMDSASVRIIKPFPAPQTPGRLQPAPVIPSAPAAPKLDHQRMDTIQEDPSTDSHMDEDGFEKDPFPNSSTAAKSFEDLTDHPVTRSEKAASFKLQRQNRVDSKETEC

Row | Structure (SMILES) | inhibition
1 | O=S1(=O)c2c(NCc3ccco3)cccc2Oc2ccccc2CN1Cc1cn(Cc2cccc(C(F)(F)F)c2)nn1 | -1.67%
2 | C=CC[C@@H](CC(=O)N[C@H](CO)Cc1ccccc1)C(=O)N[C@@H](COC(=O)[C@@H](CC=C)Cc1ccc(F)cc1)Cc1c[nH]c2ccccc12 | -0.68%
3 | COc1ccc(Cl)cc1NC(=O)COC(=O)C(CC(C)C)N1C(=O)C2CC=CCC2C1=O (configuration not stated) | 18.9% (active)
4 | N/C(Cc1ccc([N+](=O)[O-])cc1)=N\OC(=O)COc1ccc2ccccc2c1 | 10.8% (active)
5 | COc1cc(NC(=O)C2CCCN(S(=O)(=O)c3ccc(C(C)(C)C)cc3)C2)cc(OC)c1 (configuration not stated) | 3.29%
6 | CC(C)(C)OC(=O)NCc1cc(F)ccc1/C=C/S(=O)(=O)NCCc1ccccc1 | 4.18%
7 | CC(C)N(C(=O)[C@H]1C[C@H](CC(=O)NCCC2=CCCCC2)C(=O)N2CCc3c([nH]c4cc(CCC(=O)N(C)C)ccc34)[C@]12C)C(C)C | -3.26%
8 | C=CCN1[C@@H](Cc2ccccc2)COc2cccc(N3CCSCC3)c2S1(=O)=O | -1.76%
9 | CC(=O)c1ccc(Cc2ncc(C(F)(F)F)cc2Cl)s1 | -2.56%
10 | CN(C)S(=O)(=O)c1cccc(C(=O)N/N=C\c2ccco2)c1 | 1.33%
11 | CC(C)CNS(=O)(=O)CC1NCCc2ccccc21 (configuration not stated) | -3.23%
12 | CC1(Cc2cccc(C#N)c2)C(=O)Nc2ccc(-c3cccc(C(F)(F)F)c3)cc21 (configuration not stated) | 11.2% (active)
13 | CSc1ccc(C=Nn2c(-c3ccc(F)cc3)n[nH]c2=S)cc1 | -0.62%
14 | CC(=O)Nc1ccc(C(=O)CSc2nnc(Cc3ccccc3)o2)cc1 | 2.43%
15 | CCOc1ccc(Nc2nc(Cc3nnc(SCC(=O)c4ccc(C)cc4)o3)cs2)cc1 | 13.7% (active)
16 | CN(C(N)=NC(=O)/C=C/c1ccccc1)C(C#Cc1ccccc1)Cc1ccccc1 (configuration not stated) | 0.96%
17 | Cc1ccc(C)c(NC(=S)NNC(=S)Nc2ccc(C(C)C)cc2)c1 | 11% (active)
18 | COc1ccccc1N(C(=O)Cn1nnc2ccccc21)C(C(=O)NCc1ccco1)c1ccc(C)o1 (configuration not stated) | -3.12%
19 | O=S1(=O)c2c(cccc2N2CCSCC2)Oc2ccccc2CN1Cc1cn(Cc2ccc(F)cc2)nn1 | -0.02%
20 | CC(C)(C)c1ccc(CSc2nnc(-c3cccs3)o2)cc1 | -1.78%
21 | Cc1ccc(-c2nc(CS(=O)(=O)CC(=O)NCc3ccc4c(c3)OCO4)c(C)o2)cc1 | -1.45%
22 | COC(=O)C12C=C3CC(c4ccccc4)=C3C(=O)N1Cc1[nH]c3ccccc3c1C2 (configuration not stated) | -5.87%
23 | N#Cc1nc(Cc2cccc3ccccc23)oc1NCc1ccc2c(c1)OCO2 | 9.51% (active)
24 | COc1ccc(/C=C/C(=O)OCC(=O)N2CCN(S(=O)(=O)c3ccc(C)cc3C)CC2)cc1OC | -6.61%

Row | Structure (SMILES) | inhibition
25 | CN1[C@H](Cc2ccccc2)COc2cccc(N3CCSCC3)c2S1(=O)=O | -1.43%
26 | CCOc1c(Br)cc(/C=C2\C(=O)N(CCC#N)N=C2C)cc1OC | 8.65% (active)
27 | O=C1CC(c2ccc3c(c2)OCO3)N=C2N(CC3CC3)C/C(=C/c3ccccc3)N12 (configuration not stated) | -2.87%
28 | COc1ccc(S(=O)(=O)N2CCN(C(C)C(=O)Nc3ccc(C(C)C)cc3)CC2)cc1 (configuration not stated) | 12.4% (active)
29 | COc1ccc(-c2cnc3c(c2)C(=O)N([C@H](C)CO)C[C@@H](C)[C@H](CN(C)Cc2ccccc2)O3)cc1 | 2.22%
30 | C=CCN1C(=O)[C@@H](CC(=O)N2CCN(C(=O)c3ccco3)CC2)[C@]2(C(=O)OC)CCCCC=C12 | 1.66%
31 | c1coc(CCNc2ncnc3ccc(-c4ccc5c(c4)OCO5)cc23)c1 | -61.9%
32 | Cc1ccc(C)c(NC(=O)CCS(=O)(=O)c2ccccc2)c1 | -3.15%
33 | Cc1ccc(Cn2cc(CN3[C@@H](C)COc4cc(Br)ccc4S3(=O)=O)nn2)cc1 | -2.3%
34 | Cc1cc(=O)[nH]c(SCC(=O)Nc2ccc(Cl)cc2C)n1 | 3.04%
35 | Cc1ccccc1C(=O)Nc1ccccc1Sc1ccccc1 | 10.4% (active)
36 | Nn1c(SCC(=O)Nc2ccc(S(N)(=O)=O)cc2)nnc1-c1n[nH]c2c1CCC2 | -1.11%
37 | CN(C)S(=O)(=O)c1cccc(NC(=O)COC(=O)c2cc(=O)[nH]c(=O)[nH]2)c1 | 0.24%
38 | CCOC(=O)N1CCN(C(=O)C[C@H]2C[C@@]3(C(=O)OC)C(=C[C@H](C(C)(C)C)O[C@@H]3C)N(Cc3ccc(Cl)cc3Cl)C2=O)CC1 | 2.67%
39 | CC(C)c1ccc(S(=O)(=O)N2CCN(C(C)C(=O)NC3CCCC3)CC2)cc1 (configuration not stated) | 0.12%
40 | O=C(CCCCCN1C(=O)C2C3C=CC(C3)C2C1=O)Nc1ccccn1 (configuration not stated) | 2.59%
41 | COc1ccc(CSc2nnc(SCC(=O)Nc3ccccc3C(F)(F)F)s2)cc1 | 1.07%
42 | O=C(COC(=O)c1ccc2c(c1)OCCO2)NCc1ccccc1Cl | -2.66%
43 | CCOC(=O)N1CCN(C(=O)C[C@@H]2C(=O)N(CCc3ccc(Cl)cc3)C3=CCCC[C@]32C(=O)OCC)CC1 | -1.27%
44 | C[C@@H]1CN([C@H](C)CO)C(=O)c2cc(-c3ccc(F)cc3)cnc2O[C@H]1CN(C)C(=O)c1ccc(F)cc1 | 11.7% (active)
45 | C#CCCN([C@H](C(=O)OC)C(C)C)S(=O)(=O)c1ccc(F)cc1Br | 2.67%
46 | CCN(CC)C(=O)CC[C@@H]1CC[C@]2(CCCN(S(=O)(=O)C3CCCCC3)C2)O1 | -0.83%
47 | NC(c1csc(NC(=O)Nc2cccc(C(F)(F)F)c2)n1)C1CCCCC1 (configuration not stated) | 3.01%
